40 sequences from the OligoGym collection can be followed below.
Note: reference of the scale not given here.

One test addresses HAX1. Briefly: pooled miR-30 sensor sort-seq; sequence = guide strand. The conditions noted are these: shRNA.
With TGCTATTGAAATCTCGTACTAG, the sensor-assay potency score (higher = more potent) was determined as 0.119.
In the case of TCACTGTCCACCACAGTCCGGC, the sensor-assay potency score (higher = more potent) was -0.474.
Same read-out and setting: the value for TTATCGTGGAAACGTATCCCTC was -1.22; that for TTAGTGATCTTGGTCACAGAGA was -0.982; that for TTCACTATTCCACATATCCAAG was -1.52.
TACTAGGTCATCAAAGCCGAAG yielded a sensor-assay potency score (higher = more potent) of -1.1.
On the same count and under the same terms, in the case of TTACTGTAGTCTCTGTCCGGCC it was -0.884.
TAGGACTGCTATCTGCTTCGTG returned a sensor-assay potency score (higher = more potent) of 0.298.
Same read-out and setting: the value for TTGGTCACAGAGATGCTCTTGA was 0.864; that for ACTTCTTGCATCACTCTCCAAG was -1.46.
On the same count and under the same terms, in the case of TACTTAAGCATTGAGTCCCGAA it was -0.493.
The same measure, in the same setting: the value for TATTGAAATCTCGTACTAGGTC was -0.361.

Another test deals with HBA1. The description is as above. The conditions noted are these: shRNA.
With ACGGGGGTACGGGTGCAGGAAG, the sensor-assay potency score (higher = more potent) is -2.14.
In turn, ACCACGGGGGTACGGGTGCAGG displayed a sensor-assay potency score (higher = more potent) of -2.46.
The same measure, in the same setting: in the case of AAAGACCACGGGGGTACGGGTG it was -1.54; in that of AAGACCACGGGGGTACGGGTGC, -0.867; in that of TCAAAGACCACGGGGGTACGGG, -0.714.
TACGGGTGCAGGAAGGGGAGGA: the sensor-assay potency score (higher = more potent) is -0.675.
TTCAAAGACCACGGGGGTACGG: the sensor-assay potency score (higher = more potent) was -1.1.
With CAGGAAGGGGAGGAGGGGCTGG, the sensor-assay potency score (higher = more potent) is -1.95.
For the sequence AAGGGGCAAGAAGCATGGCCAC, the sensor-assay potency score (higher = more potent) is -1.79.

Another test has as its target HBA2. The test is described as above. To be noted: shRNA.
With AAGGGCCGGTGCAAGGAGGGGA, the sensor-assay potency score (higher = more potent) is -0.735.
Same read-out and setting: in the case of AGGGCCGGTGCAAGGAGGGGAG it was -1.98; in that of TGCAAGGAGGGGAGGAGGGCCC, -1.68.
Regarding TATTCAAAGACCAGGAAGGGCC, the sensor-assay potency score (higher = more potent) is -0.938.
Regarding TTCAAAGACCAGGAAGGGCCGG, the sensor-assay potency score (higher = more potent) is -0.416.
Same read-out and setting: the value for TGGCTTAGGAGCTTGAAGTTGA was -0.42.
On the same count and under the same terms, the value for AAGTTGACCGGGTCCACCCGAA was -0.435; that for AGACCAGGAAGGGCCGGTGCAA was -1.65.
Regarding TTGGGAGGCCCAGCGGGCAGGA, the sensor-assay potency score (higher = more potent) was -2.
In the case of TTATTCAAAGACCAGGAAGGGC, the sensor-assay potency score (higher = more potent) was -1.06.
Same read-out and setting: the value for AAGTAGGTCTTGGTGGTGGGGA was -0.536.
Same read-out and setting: the value for AGGAAGGGCCGGTGCAAGGAGG was -2.16; that for TTTATTCAAAGACCAGGAAGGG was -0.785.
Same read-out and setting: the value for TCAAAGACCAGGAAGGGCCGGT was 0.259; that for AAGACCAGGAAGGGCCGGTGCA was -1.15.

In a further test the target is HBB. Described as above. The conditions noted are these: shRNA.
As to TTTGCCAAAGTGATGGGCCAGC, the sensor-assay potency score (higher = more potent) is -0.758.
TCACTCAGTGTGGCAAAGGTGC: the sensor-assay potency score (higher = more potent) is -1.09.
On the same count and under the same terms, the value for TCTGATAGGCAGCCTGCACTGG was -0.723; that for AACAGCATCAGGAGTGGACAGA was -1.35.
